# Screens: PubChem, several laboratories
# A selection: hits, their analogues and other compounds. The true share with any hit is near 1.9%.
# Autophagy HCS = autophagy modulators in MEF cells, primary screen, imaging, high-content, MEF GFP-LC3; MEF GFP-LC3 puncta imaging; test concentration mostly 10 µM; actives 0.98% (n = 190,000); calls only at 10 µM (by protocol);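 active means percentage of spot-positive cells more than 3 SD above its plate mean, without a fluorescence outlier flag or 80% toxicity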;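 further: spot-positive cell cutoff set from DMSO-treated cells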
# INS promoter inh = inhibitors of insulin promoter-driven GFP, primary screen, imaging, TRM-6 cells (human fetal islet line), eGFP reporter, cell count; inhibition, % at 2 µM; reporter expression induced with tamoxifen; AID 1273, 2008; actives 0.9% (n = 130,000);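 active means inhibition above the mean plus 3 SD, with well images judged a real hit on visual review, cut at about 60% in these data, passing the limit was not always enough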
# Efa HMGR inh = inhibitors of E. faecalis class II HMGR, primary screen, biochemical, Enterococcus faecalis. HMG-CoA reductase (Enterococcus faecalis, mvaE). actives 0.41% (n = 190,000). inhibition, % at 10 µM. AID 1066, 2008. purified E. faecalis HMGR, NADPH absorbance 340 nm kinetic;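 active means inhibition above a set limit, the median over all tested compounds plus 3 SD, cut at about 9.5% in these data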;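 further: enzyme runs in reverse so mevalonate oxidation gives rising NADPH absorbance; 0% = complete reaction with DMSO and 100% = background rate lacking mevalonate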
# Insulin prom up = insulin promoter activators in MIN6 cells, imaging, high-content screening, mouse beta cells; AID 1625, 2009; actives 0.3% (n = 190,000); z-score at 5 µM; MIN6 insulin promoter-GFP reporter; stronger effect = higher value;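 active means z-score above 3 at 5 µM with at least 500 cells counted in the well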
# An asterisk follows results filed as active; i = inactive; ? = inconclusive; / = not tested or not shown; + = active, no number.
SMILES,Autophagy HCS,INS promoter inh,Efa HMGR inh,Insulin prom up
CCCCCCc1cc2cc(-c3nnc(-c4ccccc4O)o3)c(=O)oc2cc1O,+,-270,-4,7.5*
CCCCCCCCCOC(=O)C[n+]1csc(CCO)c1C,i,17,-1,-0.48
CCOc1ccc(-c2nc(CN3CCCCC3CCn3cccn3)c(C)o2)cc1 (configuration not stated),/,/,/,-0.26
O=C(c1ccc(Br)o1)N1CCN(c2ccccc2F)CC1,+,33,0,0.21
COc1ccccc1NC(=S)N1CCCc2ccccc21,i,?,16*,-0.15
COc1ccc(CNC(=O)CSc2cccc3cccnc23)cc1,/,/,/,0.76
N#C/C(=C/c1ccc2c(c1)OCO2)C(=O)Nc1ccc(O)cc1,i,/,-6,0.91
CCOc1cc(OCC)cc(C(=O)Nc2cccc(C(C)=O)c2)c1,i,7,0,0.02
O=C(/C=C/c1ccc2c(c1)OCO2)Nc1nc2ccc(F)cc2s1,/,/,/,0.19
CC(C)(c1ccccc1)c1ccc(OCC(O)CNC2CCN(Cc3ccccc3)CC2)cc1 (configuration not stated),+,11,1,?
CCOc1ccc(-n2c(=O)c3c(C)c(C)sc3n(CC(=O)NCc3ccco3)c2=O)cc1,i,/,-8,0.32
O=C(CCN1C(=O)c2ccc([N+](=O)[O-])cc2C1=O)Nc1nccs1,+,/,0,0.42
O=c1ccc(NS(=O)(=O)c2ccccc2)cn1Cc1ccc(Cl)c(Cl)c1,i,-60,-8,4.3*
O=C(O)c1ccc2c(=O)n3c(nc2c1)/C(=C/c1ccccc1C(F)(F)F)CCCC3,+,/,-9,0.35
COc1ccc(CNC(=O)/C=C/C(=O)O)cc1OC,i,/,0,0.44
Cc1nnc(SCc2cccc([N+](=O)[O-])c2)[nH]c1=O,i,-7,1,0.79
CCOC(=O)/C(C#N)=C(C)/C=C1\Sc2ccccc2N1CC,i,-50,0,1.9
CCOC(=O)c1[nH]c2cc(OC)c(OC)cc2c1NC(=O)CN1CCN(c2ccc(OC)cc2)C(C)C1 (configuration not stated),i,67*,-3,-0.2
COc1ccc(S(=O)(=O)NCC2CCCN(C(=O)c3sccc3C)C2)cc1 (configuration not stated),+,/,2,-0.42
O=C(c1cc(COc2ccc(F)cc2Cl)on1)N1CCCC(c2ccccc2)C1 (configuration not stated),+,-42,-7,-0.12
O=C(C1CCC(Cn2c(=S)[nH]c3ccccc3c2=O)CC1)N1CCN(c2ccccc2)CC1 (configuration not stated),i,11,/,/
Cc1c(Nc2nc3ccccc3nc2NS(=O)(=O)c2ccccc2)c(=O)n(-c2ccccc2)n1C,+,/,0,0.55
CC(C)(C)NC(=O)C(c1ccccn1)N(C(=O)c1csnn1)C1CCCC1 (configuration not stated),/,/,/,0.18
COc1ccc(CNC(=O)CCN2C(=S)NC(C)(C)CC2C)cc1 (configuration not stated),i,/,0,-0.49
CCn1cc(C2=NC(C)CO2)c2ccccc21 (configuration not stated),i,84*,-2,/
SMILES,Autophagy HCS,INS promoter inh,Efa HMGR inh,Insulin prom up
COc1ccc(N/C(N)=N/c2nc(CSc3ccc(Cl)cc3)cc(=O)[nH]2)cc1,i,i,-6,/
CN(CCC#N)C(=S)NC(=O)c1ccc(S(=O)(=O)N2CCOCC2)cc1,i,57,5,-0.01
COc1cc2c(=O)n(-c3ccc(C)cc3)c(=O)n(CC(=O)c3ccc4c(c3)OCO4)c2cc1OC,i,/,-5,-1.1
N#Cc1cc2c(nc1SCC(=O)Nc1sc3c(c1C#N)CCC3)CCC2,i,21,-5,0.45
O=C(Nc1nc2ccccc2s1)C1CC(=O)N(c2ccc(Br)cc2)C1 (configuration not stated),i,67*,-6,/
CCOC(=O)c1[nH]c(C)c(C(=O)c2cc(F)ccc2F)c1C,+,70*,0,-1.8
COc1cc(OC)cc(C(=O)Nc2ccc(-c3nc4ccccc4o3)cc2)c1,+,/,0,-1.6
Cc1ccccc1-c1nc(CN(Cc2c(C)nn(C)c2C)C2CC2)c(C)o1,i,/,-10,-0.1
CCCCn1cnc2c(c(-c3ccccc3)c(-c3ccccc3)n2Cc2ccco2)c1=N,/,/,/,-2
CCNc1nc(Oc2ccc(=O)[nH]n2)nc(N2CCOCC2)n1,i,75*,2,/
CCCCN(CCCC)c1nc2ccccc2nc1C(C#N)C(=O)NCCCOC (configuration not stated),+,-28,-2,/
CCN1CCN(CC(=O)Nc2c(C(=O)OC)[nH]c3cccc(Cl)c23)CC1,i,79*,-1,0.36
CCCNC(=O)COC(=O)c1ccccc1C(=O)c1ccc(Cl)c([N+](=O)[O-])c1,i,/,3,-0.35
COc1ccc(OC)c(C2C(C(=O)N(C)C)=C(C)Nc3nc4ccccc4n32)c1 (configuration not stated),i,5,-2,-0.02
CN(C)Cc1cccc([N+](=O)[O-])c1O,/,/,/,0.07
CCN(C(=O)Cn1cc(C(F)(F)F)ccc1=O)c1c(N)n(Cc2ccccc2)c(=O)[nH]c1=O,i,9,16*,0.2
Cc1ccc(C2C(C#N)=C(N)Oc3cc(C)oc(=O)c32)o1 (configuration not stated),i,-17,-3,/
CC(=O)c1ccc(N2CCN(C(=O)c3ccc(Cn4c(=S)[nH]c5ccc(N6CCOCC6)cc5c4=O)cc3)CC2)cc1,i,18,-4,-1.1
Cc1ccc(C(=O)NC(=S)Nc2nc(-c3cccc([N+](=O)[O-])c3)cs2)c(Cl)c1,i,86*,-2,-1.2
COc1ccccc1CNC(=O)/C=C/c1ccc(Br)o1,i,/,2,-0.75
COc1ccc(-c2cc(C(F)(F)F)c(C#N)c(SCC(=O)Nc3nc(C)co3)n2)cc1,+,-160,2,-0.14
CCCNC(=O)COC(=O)c1[nH]c(C)c(C(=O)OCC)c1C,i,0,-6,/
COC(=O)[C@@H](NC(=O)Nc1cccc(OC)c1)C(C)C,i,57,-5,3*
CCOC(=O)Cc1cnc(NC(=O)CSc2nc(C)c(CC)c(=O)[nH]2)s1,i,/,2,0.13
Cc1cc(N)n(-c2ccccc2)n1,i,-50,0,-0.52
SMILES,Autophagy HCS,INS promoter inh,Efa HMGR inh,Insulin prom up
Cc1cc(C)c(OCC(=O)Nc2ccc(NC(=O)c3ccco3)cc2)c([N+](=O)[O-])c1,i,64*,0,-0.06
CCN(CC)S(=O)(=O)c1ccc(OCC(=O)NC2CCS(=O)(=O)C2)c([N+](=O)[O-])c1 (configuration not stated),i,/,0,0.22
Cc1ccnc(NC(=O)CCC(=O)N(CC(=O)NC(C)(C)C)c2ccc(F)c(Cl)c2)c1,i,/,2,-0.03
Cc1cc(-c2cc(N)n(-c3ccccc3)n2)c(C)n1C1CCCC1,+,/,-4,-1.4
O=C(O)CCC(=O)Nc1nnc(C(F)(F)F)s1,i,7,2,-0.24
CN1CCCN(C(=O)CC2(CC(=O)O)CCCC2)CC1,i,13,5,0.46
Nc1nc(-c2ccc(Cl)cc2)nc(-c2ccc(Cl)cc2)n1,/,/,/,-0.11
COc1cccc(NC(=O)N2CCN(c3cccc(C)c3C)CC2)c1,+,-84,-2,0.71
